Assay in all cases: NCI-60 one-dose screen, 48 h (100 = growth as untreated, 0 = no growth, -100 = all killed)
In one experiment the test system is HCT-15 colon. The settings on record: 10 µM unless noted.
Another experiment deals with HT29 colon. The settings on record: 10 µM unless noted.
A further experiment has as its system SNB-75 CNS. The settings on record: 10 µM unless noted.
For a further experiment, the system named is SNB-19 CNS. The settings on record: 10 µM unless noted.
The next experiment has as its system U251 CNS. The settings on record: 10 µM unless noted.
In another experiment the test system is PC-3 prostate. The settings on record: 10 µM unless noted.
The test system of another experiment is SK-MEL-5 melanoma. The settings on record: 10 µM unless noted.
A further experiment has as its system UACC-62 melanoma. The conditions noted are these: 10 µM unless noted.
The subject of a further experiment is LOX IMVI melanoma. The conditions noted are these: 10 µM.
The test system of another experiment is SK-MEL-28 melanoma. The settings on record: 10 µM unless noted.
In another experiment the test system is SK-MEL-2 melanoma. The conditions noted are these: 10 µM unless noted.
The subject of a further experiment is EKVX NSCLC. The conditions noted are these: 10 µM unless noted.
Another experiment has as its system SN12C renal. The settings on record: 10 µM unless noted.
A further experiment deals with UO-31 renal. The settings on record: 10 µM unless noted.
For a further experiment, the system named is TK-10 renal. The settings on record: 10 µM unless noted.
A further experiment relates to ACHN renal. The settings on record: 10 µM unless noted.
Another experiment has as its system A498 renal. The settings on record: 10 µM unless noted.
Another experiment has as its system CCRF-CEM leukemia. The settings on record: 10 µM unless noted.
The next experiment has as its system MOLT-4 leukemia. The settings on record: 10 µM unless noted.

The structures appear in SMILES notation. The panel holds about 83,000 compounds, 20% with a hit somewhere; the sample as a whole holds those more often.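 Treatment: one concentration, 48 hours, 96-well format. Scoring: percent growth, with anything below 10 considered active.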 Values without a mark were called inactive. Active and inactive are the calls of the source.

Regarding `Clc1ccc(/C=C/c2ccccn2)cc1`, the growth is 89.5% with HCT-15 colon; 111% in the experiment with HT29 colon; 72.5% with SNB-75 CNS; 96.3% in the experiment with SNB-19 CNS; 81.1% in the experiment on U251 CNS; 81.4% in the experiment on PC-3 prostate. Further, the growth is 101% in the experiment with SK-MEL-5 melanoma; 106% in the experiment with UACC-62 melanoma; 98.6% with LOX IMVI melanoma; 99% in the experiment on SK-MEL-28 melanoma; 103% in the experiment on SK-MEL-2 melanoma; 76.3% in the experiment on EKVX NSCLC. Besides, the growth with SN12C renal was 108%; with UO-31 renal, 78.1%; with TK-10 renal it was 99.3%; in the experiment with ACHN renal, 103%; in the experiment with A498 renal it was 77.3%; in the experiment on CCRF-CEM leukemia, -56% (active). Also, in the experiment on MOLT-4 leukemia, the growth is 86.9%.

`COc1ccc(Nc2cc(Cl)ccc2C(=O)O)cn1`: the growth in the experiment with HCT-15 colon is 106%; in the experiment on HT29 colon it was 106%; with SNB-75 CNS, 99.4%; in the experiment on SNB-19 CNS, 96.5%; in the experiment with U251 CNS, 105%; with PC-3 prostate, 99%. Moreover, the growth was 114% in the experiment on SK-MEL-5 melanoma; 96.3% with UACC-62 melanoma; 98.1% in the experiment with LOX IMVI melanoma; 98.8% in the experiment with SK-MEL-28 melanoma; 115% in the experiment with SK-MEL-2 melanoma; 130% with EKVX NSCLC. The growth in the experiment with SN12C renal was 93.2%; in the experiment on UO-31 renal, 88.9%; in the experiment with TK-10 renal it was 156%; in the experiment with ACHN renal, 108%; in the experiment on A498 renal, 90.9%; in the experiment on CCRF-CEM leukemia, 96.3%. Moreover, the growth in the experiment with MOLT-4 leukemia is 93.5%.

On to `O=C(NC(=S)N1CC=CCC1)c1ccccc1`, for which the growth in the experiment on HCT-15 colon is 102%; in the experiment with HT29 colon, 100%; with SNB-75 CNS, 111%; in the experiment on SNB-19 CNS, 105%; with U251 CNS, 104%; in the experiment on PC-3 prostate it was 98.5%. Moreover, the growth is 104% in the experiment on SK-MEL-5 melanoma; 107% with UACC-62 melanoma; 107% in the experiment with LOX IMVI melanoma; 115% in the experiment on SK-MEL-28 melanoma; 84.4% with SK-MEL-2 melanoma; 111% with EKVX NSCLC. Further, the growth in the experiment with SN12C renal is 88.4%; with UO-31 renal, 87%; with TK-10 renal, 94.5%; in the experiment on ACHN renal, 94.3%; in the experiment with A498 renal it was 93.1%; in the experiment with MOLT-4 leukemia, 94.2%.

As to `Cc1ccc([N+](=O)[O-])c(C)n1`, the growth was 97.9% in the experiment on HCT-15 colon; 108% in the experiment with HT29 colon; 77.8% in the experiment with SNB-75 CNS; 105% in the experiment with SNB-19 CNS; 102% with U251 CNS; 89.7% in the experiment on PC-3 prostate. Further, the growth in the experiment with SK-MEL-5 melanoma was 114%; in the experiment with UACC-62 melanoma, 107%; in the experiment with LOX IMVI melanoma, 103%; in the experiment on SK-MEL-28 melanoma it was 99.6%; in the experiment with SK-MEL-2 melanoma, 120%; with EKVX NSCLC, 97.2%. In addition, the growth was 106% in the experiment on SN12C renal; 74.1% with UO-31 renal; 117% in the experiment on TK-10 renal; 91.5% in the experiment on ACHN renal; 79.8% in the experiment with A498 renal; 96.4% with CCRF-CEM leukemia. For the same compound, the growth in the experiment on MOLT-4 leukemia is 115%.

Consider `CC1(C)C2CCC1(C)C1(C2)OCCS1` (stereo not drawn), for which the growth in the experiment on HCT-15 colon was 95.9%; with HT29 colon, 110%; with SNB-75 CNS it was 78.5%; in the experiment with SNB-19 CNS, 88.8%; with U251 CNS, 97%; with PC-3 prostate, 92.4%. The growth in the experiment with SK-MEL-5 melanoma is 93.8%; with UACC-62 melanoma, 87%; in the experiment on LOX IMVI melanoma it was 92.2%; in the experiment with SK-MEL-28 melanoma it was 102%; in the experiment with SK-MEL-2 melanoma, 104%; in the experiment on EKVX NSCLC, 87.4%. The growth with SN12C renal was 87.6%; in the experiment with UO-31 renal, 90.1%; with TK-10 renal, 97.9%; in the experiment on ACHN renal, 102%; in the experiment with A498 renal, 113%; in the experiment with CCRF-CEM leukemia, 110%. The growth in the experiment on MOLT-4 leukemia is 99.6%.

For `C=CC(=O)OC1CCC(C(C)(C)CC)CC1` (stereo not drawn), the growth was 98.2% in the experiment on HCT-15 colon; 112% with HT29 colon; 95.4% in the experiment with SNB-75 CNS; 109% with SNB-19 CNS; 116% in the experiment on U251 CNS; 104% with PC-3 prostate. In addition, the growth is 104% with SK-MEL-5 melanoma; 109% in the experiment with UACC-62 melanoma; 101% in the experiment on LOX IMVI melanoma; 110% in the experiment on SK-MEL-28 melanoma; 108% in the experiment on SK-MEL-2 melanoma; 117% in the experiment on EKVX NSCLC. Besides, the growth is 103% with SN12C renal; 83.9% with UO-31 renal; 101% in the experiment on TK-10 renal; 110% in the experiment with ACHN renal; 87.2% in the experiment on A498 renal; 107% with MOLT-4 leukemia.

With `Cn1c(=O)c2nc3c(=O)n(C)c(=O)n(C)c3nc2n(C)c1=O`, the growth in the experiment on HCT-15 colon is 109%; in the experiment on HT29 colon, 109%; in the experiment on SNB-75 CNS, 92.4%; in the experiment with SNB-19 CNS, 92.3%; with U251 CNS, 103%; with PC-3 prostate, 97.4%. In addition, the growth in the experiment with SK-MEL-5 melanoma was 106%; in the experiment with UACC-62 melanoma, 94.4%; in the experiment with LOX IMVI melanoma, 105%; with SK-MEL-28 melanoma it was 122%; in the experiment with SK-MEL-2 melanoma, 110%; in the experiment on EKVX NSCLC, 93.9%. In addition, the growth in the experiment on SN12C renal was 106%; in the experiment with UO-31 renal, 82.1%; in the experiment with TK-10 renal, 128%; in the experiment with ACHN renal, 101%; with A498 renal, 126%; in the experiment with CCRF-CEM leukemia, 104%. Also, the growth with MOLT-4 leukemia was 84.9%.

Regarding `OCC1CCC(O)C(CO)N1` (stereo not drawn), the growth was 94.1% in the experiment with HCT-15 colon; 108% in the experiment with HT29 colon; 70.2% in the experiment on SNB-75 CNS; 105% in the experiment on SNB-19 CNS; 100% with U251 CNS; 95% in the experiment with PC-3 prostate. For the same compound, the growth was 108% in the experiment on SK-MEL-5 melanoma; 105% with UACC-62 melanoma; 100% with LOX IMVI melanoma; 96.3% with SK-MEL-28 melanoma; 129% in the experiment on SK-MEL-2 melanoma; 92.3% with EKVX NSCLC. Further, the growth with SN12C renal is 103%; with UO-31 renal it was 90.8%; with TK-10 renal, 121%; in the experiment with ACHN renal, 100%; in the experiment with A498 renal, 91.5%; with MOLT-4 leukemia, 106%.

As to `CC(=O)O[C@H]1CC[C@]2(C)C3=C(C(=O)C[C@H]2C1(C)C)[C@]1(C)CC[C@H]([C@H](C)CCC(=O)O)[C@@]1(C)CC3=O`, the growth is 95.5% with HCT-15 colon; 89.7% with HT29 colon; 91.7% with SNB-75 CNS; 108% in the experiment with SNB-19 CNS; 101% in the experiment on U251 CNS; 92.4% in the experiment on PC-3 prostate. The growth is 102% in the experiment with SK-MEL-5 melanoma; 106% in the experiment on UACC-62 melanoma; 98.1% in the experiment on LOX IMVI melanoma; 105% in the experiment with SK-MEL-28 melanoma; 95.3% with SK-MEL-2 melanoma; 90.8% with EKVX NSCLC. Also, the growth in the experiment on SN12C renal is 106%; with UO-31 renal, 92.2%; with TK-10 renal it was 98.4%; in the experiment on ACHN renal, 103%; in the experiment with A498 renal it was 84.9%; in the experiment with CCRF-CEM leukemia, 98.9%. In addition, in the experiment with MOLT-4 leukemia, the growth was 98%.

These data come from PubChem BioAssay (NCI).
